Shown are actives, neighbours in structure and some others; about 4.6% of the full set was active somewhere.
proKLK7 act = proKLK7 zymogen activators, primary screen, biochemical, fluorescence intensity | Kallikrein-7 (Homo sapiens), P49862 | purified proKLK7, EDANS-DABCYL substrate fluorescence; 100% is mature enzyme control, 0% vehicle | activation, % at 7 µM | actives 0.9% (n = 370,000) | AID 652039, 2013;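 active = activation above the mean of all tested compounds plus 3 SD, computed per campaign excluding outliers beyond control limits, cut at about 13% in these data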
FAS TE block = FAS thioesterase domain inhibitors, primary screen, biochemical, fluorescence intensity, uHTS; recombinant FAS-TE, OMFH fluorogenic substrate, fluorescence endpoint; Fatty acid synthase (Homo sapiens), P49327; inhibition, % at 15 µM; actives 0.67% (n = 360,000);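 active = compounds whose normalised, plate-corrected inhibition of enzyme fluorescence in the single-dose primary screen is 50% or more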
ADAM10 inh = human ADAM10 inhibitors, primary screen, biochemical, QFRET, HTS; Disintegrin and metalloproteinase domain-containing protein 10 (Homo sapiens), O14672; recombinant ADAM10, EDANS/DABCYL FRET peptide cleavage, 3 h; inhibition, % at 7 µM; actives 0.62% (n = 370,000);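 active = inhibition above a per-campaign cutoff equal to the mean of compounds falling between control-based bounds plus 3 SD, cut at about 20% in these data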
Target sequence (O14672 214-748 limits assumed): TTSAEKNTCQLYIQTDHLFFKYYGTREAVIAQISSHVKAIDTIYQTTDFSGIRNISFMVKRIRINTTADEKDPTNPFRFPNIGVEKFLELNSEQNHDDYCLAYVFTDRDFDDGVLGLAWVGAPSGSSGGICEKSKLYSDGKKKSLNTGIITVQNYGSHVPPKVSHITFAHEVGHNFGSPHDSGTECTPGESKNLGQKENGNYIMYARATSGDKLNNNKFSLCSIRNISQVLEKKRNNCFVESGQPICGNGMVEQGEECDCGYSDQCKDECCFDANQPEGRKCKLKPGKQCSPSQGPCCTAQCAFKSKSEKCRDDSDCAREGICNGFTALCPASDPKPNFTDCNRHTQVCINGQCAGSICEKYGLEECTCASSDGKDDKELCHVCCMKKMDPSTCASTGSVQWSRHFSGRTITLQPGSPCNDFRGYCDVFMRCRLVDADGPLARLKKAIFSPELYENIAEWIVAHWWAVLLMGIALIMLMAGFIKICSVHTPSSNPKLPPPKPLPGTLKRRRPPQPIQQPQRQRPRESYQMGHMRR
ADAM17 inh = ADAM17 inhibitors, primary screen, biochemical, QFRET; actives 0.83% (n = 370,000); inhibition, % at 6.95 µM; recombinant ADAM17, EDANS/DABCYL FRET peptide cleavage;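 active = inhibition above the mean of compounds lying between control limits plus 3 SD, set per campaign, cut at about 8.5% in these data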
GRIN3A LBD mod = binders of NR3A ligand-binding domain, primary screen, biophysical, differential scanning fluorimetry, uHTS | actives 2.5% (n = 340,000) | Glutamate receptor ionotropic, NMDA 3A (GRIN3A) ligand-binding domain | NR3A LBD differential scanning fluorimetry, Tm shift; 0% = protein alone, 100% = glycine-bound protein | Tm shift relative to glycine control, % at 25 µM;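 active = melting temperature shift of at least 10% of the positive control shift, at one fixed dose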
Each line names hits and unclear results; the compound was inactive in the other large screens; ! = not active in a repeat.

Clc1cnc(N/N=C/c2ccncc2)c(Cl)c1	none
O=C(CSCc1c(Cl)cccc1Cl)NCc1cccnc1	none (no result: GRIN3A LBD mod)
Cc1ccc(C(C)C)c(OCc2ccc(C(=O)N/N=C/c3ccc(C(=O)O)cc3)cc2)c1	none
O=C(NC1CCCCN(Cc2cccc(C(F)(F)F)c2)C1=O)c1ccc(Cl)cc1 (stereo unspecified)	none (no result: FAS TE block, GRIN3A LBD mod)
CCn1c2ccccc2n2c(=O)c(=O)n(CC(=O)Nc3ccc(C(C)C)cc3)nc12	GRIN3A LBD mod 12.9
CC(=O)c1ccc(N/C=C\C(=O)c2ccc(C)cc2)cc1	none
O=C(COC(=O)c1c2c(nc3ccccc13)/C(=C/c1cccc([N+](=O)[O-])c1)CCC2)NC1CCS(=O)(=O)C1 (stereo unspecified)	GRIN3A LBD mod 10.9
Clc1nssc1=Nc1nncs1	GRIN3A LBD mod 25
COc1cc(C(=O)NCc2nc(C)cs2)ccc1OC1CCN(C(C)=O)CC1	GRIN3A LBD mod 12
S=C(Nc1ccc(Cl)cc1)OC1CCC12CCC(c1ccccc1)CC2 (stereo unspecified)	none (no result: FAS TE block, GRIN3A LBD mod)
COc1ccc(-c2csc(Nc3ncccc3C)n2)cc1OC	none
O=C(Cc1cccs1)Nc1nc2c(ccc3ccccc32)s1	GRIN3A LBD mod 10.8
Clc1ccc(C=Cc2ccccn2)cc1	none
COc1ccc(-c2c(C)oc3c(CN4CCOCC4)c(O)ccc3c2=O)cc1OC	none
CCCCNC(=S)Nc1ccc(-c2nc3ccc(C)cc3s2)cc1	GRIN3A LBD mod 31.2
C=CCC[C@H](Cc1ccc(F)cc1)C(=O)OC[C@H](Cc1c[nH]c2ccccc12)NC(=O)[C@@H](CC=C)CC(=O)NCCO	ADAM10 inh 26
COc1cc(C2CC(=O)c3c(ccc4ccccc34)N2)ccc1O (stereo unspecified)	none
O=C1CCC[C@H]2Cc3nc4cccc(Cl)c4cc3C[C@]23CCCN13	none (no result: proKLK7 act, FAS TE block, GRIN3A LBD mod)
CC(C)CC1NC(=O)N(CC(=O)Nc2ccc(OC(F)F)cc2)C1=O (stereo unspecified)	GRIN3A LBD mod 27
c1ccc(-c2nnc(-c3ccccc3)c(-c3c[nH]c4ccccc34)n2)cc1	GRIN3A LBD mod 15
O=C(Nc1ccc(S(=O)(=O)N2CCOCC2)cc1)c1cccc(Br)c1	GRIN3A LBD mod 31
O=C(Nc1ccc(S(=O)(=O)N2CCOCC2)cc1)c1cc(-c2ccccc2O)n[nH]1	GRIN3A LBD mod 27
COc1cccc(/C=N/NC(=O)c2nnn(-c3nonc3N)c2C(C)C)c1	GRIN3A LBD mod 26
Cc1cc(C(=O)N/N=C/c2ccc(-c3cccc(Cl)c3)o2)n[nH]1	GRIN3A LBD mod 16
CC(=O)Nc1cncc(-c2cccc(C(=O)NCCN(C)C)c2)n1	none (no result: GRIN3A LBD mod)
CCOC(=O)N1C2=NC(C(=O)OC)=C(C(=O)OC)[C@@H]3N(C)c4ccccc4[C@]23C[C@H]1C(=O)OC	none
O=[N+]([O-])c1cccc(S(=O)(=O)Nc2cccc(-c3ccc(N4CCCC4)nn3)c2)c1	none
Cc1cc(C)c(OC2(c3ccccc3)OC(=O)c3ccccc32)c(C)c1 (stereo unspecified)	GRIN3A LBD mod 16
O=C(Nc1ccc2c(c1)CCC2)Nc1ccccc1F	none
COc1cc(/C=N/NC(=O)Cc2csc(N3CCOCC3)n2)cc(OC)c1O	GRIN3A LBD mod 15
N#Cc1ccc(/C=C\c2nccc3c2[nH]c2ccccc23)cc1	GRIN3A LBD mod 12
CCC[C@H]1[C@@H](OC(=O)Oc2ccc([N+](=O)[O-])cc2)CC[C@@]23CCCN2C(=O)CCC[C@@H]13	none (no result: proKLK7 act, FAS TE block, GRIN3A LBD mod)
COC(=O)C1CN(Cc2cn(CCOC(C)=O)nn2)CCS(=O)(=O)N1Cc1ccc(C)cc1 (stereo unspecified)	none (no result: FAS TE block, GRIN3A LBD mod)
CCN(CC)c1ccc(/C=N/NC(=O)c2nnn(-c3nonc3N)c2C(C)C)c(O)c1	GRIN3A LBD mod 19
CC(=O)Nc1ccc(Nc2cc(C)nc3c(-c4ccc(Cl)cc4)cnn23)cc1	GRIN3A LBD mod 30
C[C@@H]1CN([C@H](C)CO)C(=O)c2c(c3ccccc3n2C)-c2ccccc2CO[C@@H]1CN(C)C(=O)CCN(C)C	none (no result: FAS TE block, GRIN3A LBD mod)
CC(C)[C@H](NC(=O)c1ccc(Cl)cc1Cl)C(=O)N1CCC[C@H]1C(=O)NCc1ccccc1	none (no result: FAS TE block, GRIN3A LBD mod)
CCc1ccc([C@@H]2CC=C(C(=O)O)[C@H](c3ccc(C(C)(C)C)cc3)N2S(=O)(=O)c2ccc(C)cc2)cc1	FAS TE block 54
COC(=O)[C@]12C[C@H](CC(=O)NCc3cccs3)C(=O)N(Cc3ccc4c(c3)OCO4)C1=C[C@H](C(C)C)O[C@@H]2C1CC1	none (no result: FAS TE block, GRIN3A LBD mod)
O=C(NCCO)C1(C(=O)C2CC2)CC(c2ccccc2C(F)(F)F)=NO1 (stereo unspecified)	none (no result: FAS TE block, GRIN3A LBD mod)
O=C(COc1ccccc1C(=O)O)Nc1nc2ccc([N+](=O)[O-])cc2s1	GRIN3A LBD mod 14
COc1cccc(CNC(=O)[C@H]2CCCN2C(=O)[C@H]2CCCN2C(=O)c2ccc(C)cc2)c1	none (no result: FAS TE block, GRIN3A LBD mod)
O=C(NCCCN1CCOCC1)c1ccc(Cl)c([N+](=O)[O-])c1	none
S=C(NN=C(C1CC1)C1CC1)Nc1ccccc1	GRIN3A LBD mod 11
Fc1cccc(F)c1/C=N/Nc1ccccn1	none
COc1ccccc1OCc1ccc(C(=O)N2N=C(C(F)F)CC2(O)C(F)F)o1 (stereo unspecified)	none
O=C(Nc1ccc(Cl)cc1)Nc1ccc(N2CCOCC2)cc1	GRIN3A LBD mod 11.0
CCN(Cc1cn(Cc2ccccc2)nn1)S(=O)(=O)c1ccc(F)cc1Br	none (no result: FAS TE block, GRIN3A LBD mod)
O=C(COc1ccccc1C(=O)N/N=C\c1ccc(O)c(O)c1)N/N=C/c1ccc(O)c(O)c1	GRIN3A LBD mod 13.3 (no result: proKLK7 act, ADAM10 inh, ADAM17 inh)
COc1ccc(CCN=Cc2c(C)[nH]n(-c3ccc([N+](=O)[O-])cc3)c2=O)cc1OC	none
Cc1cc(Cl)c(OCCOCCN2CCN(C)CC2)c(Br)c1	none
N#Cc1ccc(S(=O)(=O)N2CCCc3nc(-c4ccc(Br)cc4)ccc32)cc1	none (no result: FAS TE block, GRIN3A LBD mod)
COc1ccc(C(=O)Nc2cccc([N+](=O)[O-])c2)cc1Br	GRIN3A LBD mod 22
CC(C)(C)c1ccc(C(=O)Nc2ccc(S(=O)(=O)Nc3cnc4ccccc4n3)cc2)cc1	GRIN3A LBD mod 13
CC1(C)Oc2ccc3ccc(=O)oc3c2/C(=C/Nc2ccccn2)C1=O	GRIN3A LBD mod 15.3

Screens as filed in PubChem.
